Data on eleven compounds can be found in PubChem BioAssay (NCATS).

A short description of assay [1]: P-glycoprotein substrates identified in KB-8-5-11 adenocarcinoma cell line, qHTS therapeutic library screen (AID 1346987). Note: nearly all actives have a fitted effect of over 65% in size. Note: potency is the fitted concentration of half-maximal effect. An outline of the steps:
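KB-8-5-11: colchicine-selected sub-line of KB-3-1 over-expressing P-gp; assay medium lacked colchicine. 72 h drug exposure at 37 degree C, CellTiter-Glo.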

Assay [2] deals with Zika virus NS2B-NS3 protease (unlinked complex). Description: Primary screen GU Rhodamine qHTS for Zika virus inhibitors: Unlinked NS2B-NS3 protease assay (AID 1347159). Note: % is set by controls: 0 for no effect and ±100 for the full control effect; nearly all actives have a fitted effect of over 60% in size. The procedure, abridged: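 Noncovalent NS2B hydrophilic domain/NS3 protease complex (25 nM final) in 10 mM Tris-HCl pH 8.0, 0.01% Tween 20, preincubated 15 min with compounds (up to 114 microM), then 1.5 microM Rhodamine110 substrate. Fluorescence change over 15 min fitted to 4-parameter Hill.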
A general note: qHTS replaces the single test concentration by a dilution series.

A short description of assay [3]: Primary qHTS for inhibitors of nuclear receptor binding SET domain protein 2 (NSD2) in an RCH-ACV wild type WT cells (2C) (AID 1645877). Note: nearly all actives have a fitted effect of over 70% in size. Note: potency is the fitted concentration of half-maximal effect.
Assay [4] can be described thus: Primary fluorescence-based thiol-reactive (MSTI) qHTS assay for identification of artifact compounds. (AID 1845221). Note: nearly all actives have a fitted effect of over 65% in size. Note: potency is the fitted concentration of half-maximal effect. The procedure, abridged:
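MSTI probe at 4 uM final in 2% DMSO/PBS pH 7.4; compounds, 1 h at room temperature in dark. Fluorescence Ex/Em 525/598 nm, normalised to Acetyl-MSTI and MSTI, fitted to 4-parameter Hill.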

Assay [5] is described as follows: Primary redox qHTS assay for identification of artifact compounds. (AID 1845223).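 Note: 0% = DMSO and 100% = reference compound.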 The procedure, abridged:
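Amplex Red (25 uM) and HRP (250 mU/mL) in HBSS, with compounds for 15 min, then 250 uM DTT for 30 min, room temperature, dark. Fluorescence 525/598 nm read; normalized to DMSO and 10 uM DA3003; Hill fit.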

The test system of another assay is CAOV3. Description: Primary qHTS to identify gynecologic anti-cancer compounds using libraries of approved drugs and bioactive compounds (AID 1345084). Note: nearly all actives have a fitted effect of over 55% in size. Note: potency is the fitted concentration of half-maximal effect. The following applies: Gynecologic cancer cell panel viability, ATPlite luminescence, 48 h; series mostly up to 57.5 µM. The procedure, abridged: (§1)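 Cells, 1,000 per well, plated 16 h, then exposed 48 h at 37 C to compounds. Viability by ATPlite luminescence after 15 min at room temperature.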

Another assay concerns HeLa. Described as above. The following applies: Gynecologic cancer cell panel viability, ATPlite luminescence, 48 h; series mostly up to 57.5 µM. An outline of the steps:
as §1

Another assay concerns SKOV3. The description is as above. The following applies: Gynecologic cancer cell panel viability, ATPlite luminescence, 48 h; series mostly up to 57.5 µM. The procedure, abridged: as §1
On the technique in general: ATP-based viability assays read luminescence as a measure of living cells.

Assay [6] is described as follows: P-glycoprotein substrates identified in KB-3-1 adenocarcinoma cell line, qHTS therapeutic library screen (AID 1346986). Note: nearly all actives have a fitted effect of over 60% in size. The procedure, abridged:
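KB-3-1 parental cells and P-gp-overexpressing KB-8-5-11 (colchicine omitted during assay) plated at 500 cells/well, dosed in dose-response, incubated 72 h at 37 degree C. CellTiter-Glo luminescence read; KB-8-5-11 also tested with tariquidar.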

In a further assay the test system is HACAT. Description: qHTS assay to identify novel small-molecules to repurpose for Merkel cell carcinoma treatment (AID 1296009). Note: nearly all actives have a fitted effect of over 60% in size. The following applies: MCC and control cell lines, CellTiter-Glo viability, 72 h; at 44.8 µM (top of the series) unless noted. The procedure, abridged: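 Cells exposed to NPC (8-point) and MIPE (11-point) compound dilutions for 72 hr at 37 degree celsius; viability read by CellTiter-Glo luminescence, normalized to no-cell and DMSO in-plate controls.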

The target in assay [7] is Catechol O-methyltransferase (Homo sapiens) (UniProt P21964). Put plainly: Confirmatory Screen for Target Class Profiling of Small Molecule Inhibitors of Methyltransferases (AID 1745852). For activity change, negative = inhibition: % is set by controls: 0 for no effect and ±100 for the full control effect. The following applies: MTase-Glo luminescence, SAH detection, recombinant enzyme; measured here: COMT max response; stronger effect = lower value.
Catechol O-methyltransferase (Homo sapiens), sequence (P21964 whole entry, looked up): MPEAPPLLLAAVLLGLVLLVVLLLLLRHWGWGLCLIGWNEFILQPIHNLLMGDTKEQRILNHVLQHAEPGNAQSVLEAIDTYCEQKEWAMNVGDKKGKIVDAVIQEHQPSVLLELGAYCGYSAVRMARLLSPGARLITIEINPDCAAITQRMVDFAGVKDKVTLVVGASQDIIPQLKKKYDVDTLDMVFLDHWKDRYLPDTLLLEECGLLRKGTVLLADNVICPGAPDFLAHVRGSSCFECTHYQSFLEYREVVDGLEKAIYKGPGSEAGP
For assay [8], the target named is Guanidinoacetate N-methyltransferase (Homo sapiens) (UniProt Q14353). The assay is described as above. The following applies: activity change, negative = inhibition: at 57.3 µM (top of the series) unless noted.
The target in assay [9] is Nicotinamide N-methyltransferase (Homo sapiens) (UniProt P40261). The description is as above. The following applies: MTase-Glo luminescence, SAH detection, recombinant enzyme; measured here: NNMT max response; stronger effect = lower value.
Nicotinamide N-methyltransferase (Homo sapiens), sequence (P40261 whole entry, looked up): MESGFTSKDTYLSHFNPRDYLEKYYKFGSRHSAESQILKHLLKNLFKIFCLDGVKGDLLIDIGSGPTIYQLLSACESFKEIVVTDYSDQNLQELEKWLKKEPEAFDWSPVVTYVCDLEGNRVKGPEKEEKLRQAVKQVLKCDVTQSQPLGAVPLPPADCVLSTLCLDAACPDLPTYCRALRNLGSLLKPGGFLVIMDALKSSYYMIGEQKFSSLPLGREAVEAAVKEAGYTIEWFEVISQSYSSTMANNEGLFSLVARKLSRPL
The target in assay [10] is Phenylethanolamine N-methyltransferase (Homo sapiens) (UniProt P11086). The description is as above. The following applies: MTase-Glo luminescence, SAH detection, recombinant enzyme; measured here: PNMT max response; stronger effect = lower value.
Phenylethanolamine N-methyltransferase (Homo sapiens), sequence (P11086 whole entry, looked up): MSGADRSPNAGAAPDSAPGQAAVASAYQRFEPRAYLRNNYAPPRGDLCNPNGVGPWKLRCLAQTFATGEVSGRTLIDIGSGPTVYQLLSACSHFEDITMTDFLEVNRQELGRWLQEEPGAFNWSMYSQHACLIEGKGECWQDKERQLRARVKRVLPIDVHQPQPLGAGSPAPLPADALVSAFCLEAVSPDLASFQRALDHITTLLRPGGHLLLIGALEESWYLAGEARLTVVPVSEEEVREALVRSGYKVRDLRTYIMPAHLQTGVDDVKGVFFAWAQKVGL
Another assay relates to KB-3-1. Put plainly: Cytotoxic Profiling of Annotated Libraries Using Quantitative High-Throughput Screening (AID 1296008). Note: potency is the fitted concentration of half-maximal effect; nearly all actives have a fitted effect of over 60% in size. The following applies: Five cell lines viability, CellTiter-Glo ATP luminescence, 48-72 h; max response: stronger effect = lower value. An outline of the steps: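 Compounds were pin-transferred onto cells and incubated 48 or 72 hr at 37 degree Celsius, 95% humidity. CellTiter-Glo was added, plates sat 10 min at room temperature, then ATP-coupled luminescence was imaged as the viability read-out.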

Assay [11] deals with Cytochrome P450 2D6 (Homo sapiens) (UniProt P10635). Put plainly: Cytochrome P450 family 2 subfamily D member 6 (CYP2D6) small molecule antagonists: luciferase biochemical (cell-free) qHTS assay (AID 1645840; active = well fitted curve in the direction sought with a large enough effect in the repeat runs; an effect the other way counts as inactive or inconclusive; note: % is set by controls: 0 for no effect and ±100 for the full control effect; nearly all actives have a fitted effect of over 55% in size). The procedure, abridged:
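P450-Glo luminescent screen: recombinant CYP2D6 enzyme–proluciferin substrate mix preincubated with compound 10 min at room temperature, then NADPH regeneration added for 1 h at room temperature. Detection reagent added for 20 min; luciferin light read as relative luminescence units.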

In assay [12] the target is Cytochrome P450 2C9 (Homo sapiens) (UniProt P11712). Put plainly: Cytochrome P450 family 2 subfamily C member 9 (CYP2C9) small molecule antagonists: luciferase biochemical (cell-free) qHTS assay (AID 1645842; active = well fitted curve in the direction sought with a large enough effect in the repeat runs; an effect the other way counts as inactive or inconclusive; note: % is set by controls: 0 for no effect and ±100 for the full control effect; nearly all actives have a fitted effect of over 55% in size). The procedure, abridged:
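Luminescence, after 20 min with luciferin detection reagent, reflected CYP2C9 turnover during a 1 h NADPH-driven reaction at 37C. Enzyme-substrate mix contained 0.4% bovine serum albumin and was preincubated with compound 10 min at room temperature.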

Assay [13] is described as follows: Primary qHTS to identify inhibitors of SARS-CoV-2 cell entry (AID 1645846; calls by dose curve; note: nearly all actives have a fitted effect of over 45% in size). The following applies: activity change, negative = inhibition: at 57.1 µM (top of the series) unless noted. The procedure, abridged:
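Entry measured by luciferase signal 48 h after adding SARS-CoV-2-S pseudotyped MLV particles to HEK293-ACE2 cells preincubated 1 h with compounds. Normalisation: bald particles and spike particles.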

A short description of assay [14]: qHTS drug screen for cell cycle checkpoint inhibitors in PARPi-resistant BRCA-mutant ovarian cancer cell lines. (AID 1963452; calls by dose curve). The following applies: PEO1/OlaR viability, CellTiter-Glo luminescence, 96 h, stronger effect = lower value. An outline of the steps: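 PEO1, PEO4 and PEO1/OlaR ovarian cancer cells, 600 per well, exposed 96 h at 37C to a dilution series. Viability read by CellTiter-Glo luminescence, normalized to DMSO and empty wells; activity summarized as Z-AUC.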

Each structure is given as a SMILES string. “And” between values parts separate entries of the source, which are not always exact repeats. Identical values can stand only once. Results filed as inconclusive are left out. The source made the active and inactive calls. Unless noted, calls come from the whole dose curve; as a rule, active = well fitted curve in the direction sought with a large enough effect; inconclusive = small, poorly fitted or top-dose-only effect, or another doubt; inactive = no such curve, though single readings can be large; an effect the other way counts as inactive or inconclusive.

Cytochrome P450 2D6 (Homo sapiens), sequence (P10635 whole entry, looked up): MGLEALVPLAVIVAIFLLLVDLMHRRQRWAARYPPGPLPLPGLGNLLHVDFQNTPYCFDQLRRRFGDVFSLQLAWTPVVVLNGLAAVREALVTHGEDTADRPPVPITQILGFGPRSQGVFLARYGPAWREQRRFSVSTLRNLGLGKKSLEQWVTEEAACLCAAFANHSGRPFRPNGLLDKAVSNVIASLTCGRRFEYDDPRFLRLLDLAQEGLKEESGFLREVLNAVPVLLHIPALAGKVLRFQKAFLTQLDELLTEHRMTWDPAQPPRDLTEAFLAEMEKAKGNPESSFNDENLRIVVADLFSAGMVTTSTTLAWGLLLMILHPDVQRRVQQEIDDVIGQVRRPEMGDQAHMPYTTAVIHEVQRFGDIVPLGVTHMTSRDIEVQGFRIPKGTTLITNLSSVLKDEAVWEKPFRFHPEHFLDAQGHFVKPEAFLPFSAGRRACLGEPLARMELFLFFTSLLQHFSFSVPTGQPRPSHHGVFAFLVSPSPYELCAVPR
Cytochrome P450 2C9 (Homo sapiens), sequence (P11712 whole entry, looked up): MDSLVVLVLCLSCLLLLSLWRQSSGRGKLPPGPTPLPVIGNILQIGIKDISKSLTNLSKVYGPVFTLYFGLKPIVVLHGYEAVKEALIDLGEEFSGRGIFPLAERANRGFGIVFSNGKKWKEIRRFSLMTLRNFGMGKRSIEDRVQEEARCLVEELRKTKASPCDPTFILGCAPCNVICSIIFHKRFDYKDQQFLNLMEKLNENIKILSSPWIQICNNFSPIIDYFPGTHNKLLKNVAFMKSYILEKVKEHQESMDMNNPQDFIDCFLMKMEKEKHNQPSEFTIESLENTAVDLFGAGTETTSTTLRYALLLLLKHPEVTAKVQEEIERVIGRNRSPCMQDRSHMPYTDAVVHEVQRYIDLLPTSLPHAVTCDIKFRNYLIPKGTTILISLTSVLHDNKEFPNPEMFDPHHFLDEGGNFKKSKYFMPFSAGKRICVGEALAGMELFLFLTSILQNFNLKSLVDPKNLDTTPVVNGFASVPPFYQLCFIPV

As to `C=C1[C@@H](C)C2[C@H](Cc3ccccc3)NC(=O)[C@@]23C(/C=C/C[C@H](C)C[C@@](C)(O)/C=C/[C@@H]3OC(C)=O)[C@@H]1O` (some centres not stated), the Potency in [1] was 2.91 µM (active); in assay [3], 205 nM (active). For the same compound, the Potency result (in [2]; in [4]; in assay [5]; in the assay with CAOV3) was “inactive” each time.

Take `C=CCN1CCC2(C)c3cc(O)ccc3C[C@H]1[C@H]2C`: the Potency entry (in [1]; in [2]; in [3]; in assay [4]; in [5]; in the assay with CAOV3) was “inactive” throughout. In addition, the Potency entry in the assay on HeLa and with SKOV3 was “inactive” throughout.

For the compound `CC1=CC2(O)/C=C/C(C)(O)C(O)C(O)/C=C/C(=O)OC23C(=O)NC(CC(C)C)C3C1C` (configuration not stated), the Potency entry (in assay [6]; in assay [1]; in [2]; in assay [3]; in assay [5]; in the assay on HeLa) was “inactive” each time. Further, in the assay with SKOV3, the Potency entry is “inactive”. For the same compound, the Potency in assay [4] was 10.3 µM (active). For the same compound, the outcome with HACAT is “inactive [at 17.4 µM]”.

Take `C[C@H]1O[C@@H](O[C@H]2CC[C@]3(CO)C4CC[C@]5(C)[C@@H](C6=CC(=O)OC6)CC[C@]5(O)[C@@H]4CC[C@H]3C2)[C@H](O)[C@H](O)[C@@H]1O[C@@H]1O[C@H](CO)[C@@H](O)[C@H](O)[C@H]1O` (some centres not stated): the Potency in assay [1] is 0.862 µM (active); in assay [3], 1080 nM (active); in the assay on HeLa it was 3.16 µM (active); in the assay on SKOV3, 2.82 µM (active). The activity in [7] was -90%; in assay [9] it was -7.07%; in assay [10], -1.28%. The activity change, negative = inhibition in assay [8] is -0.722% [at 19.1 µM]. Further, the Potency entry in [5] is “inactive”.

Consider `Oc1ccc2c3c1O[C@H]1c4[nH]c5c(N=C=S)cccc5c4C[C@@]4(O)[C@@H](C2)N(CC2CC2)CC[C@]314`, for which the Potency entry (in assay [4]; in assay [5]; in the assay with CAOV3; in the assay on HeLa; with SKOV3) was “inactive” each time. The outcome with HACAT was “inactive”.

With `C[C@]12CC[C@H](O)C[C@H]1CC[C@@H]1[C@@H]2[C@H](O)C[C@]2(C)[C@@H](c3ccc(=O)oc3)CC[C@]12O`, the Potency in [3] was 45.9 nM (active); in the assay with KB-3-1, 0.0517 µM (active); in the assay on CAOV3, 0.1 µM (active); in the assay on HeLa, 0.112 µM (active). Moreover, the Potency result in assay [4] and in [5] was “inactive” each time.

Regarding `C[C@@H]1C[C@@H](O)[C@]2(O)O[C@@H]3C[C@@]4(C=O)C(CC[C@@H]5C4CC[C@]4(C)[C@@](O)(C6=CC(=O)OC6)CC[C@]54O)C[C@H]3OC2O1` (some centres not stated), the Potency was 1.59 µM (active) in assay [1], 1120 nM (active) in assay [3], 9.22 µM (active) in [4] and 3.98 µM (active) with HeLa. Moreover, the Potency result in [5] was “inactive”.

Consider `CCC1=CC2CN3CCc4c([nH]c5ccccc45)[C@@](C(=O)OC)(C2)[C@@H]13`, for which the Potency entry (in assay [2]; in assay [5]; in the assay on CAOV3) was “inactive” each time.

In the case of `COc1cc(N2CCN(C)CC2)ccc1N`, the Potency entry (in [1]; in [2]; in assay [11]; in assay [12]; with CAOV3; with HeLa) was “inactive” each time. Further, the Potency entry in the assay on SKOV3 is “inactive”. Besides, the activity in assay [7] was -7.03%; in assay [9], -3.44%; in [10], -33.9%. The activity change, negative = inhibition in [8] was -4.23%. In addition, in assay [4], the Potency is 1.19 µM (active).

Take `Cc1sc2c(c1C)C(c1ccc(Cl)cc1)=N[C@@H](CC(N)=O)c1nnc(C)n1-2`: the Potency result in assay [2], in assay [11], in assay [12], in [4] and in assay [5] was “inactive” each time. Moreover, in assay [13], the activity change, negative = inhibition is -6.24%. For the same compound, the Potency is 51.5 nM (active) and 148 nM (active) in [3]; 0.891 µM (active) in the assay on SKOV3. Moreover, the Z-AUC in assay [14] was -0.829 (inactive) and -0.822 (inactive); in [14] (measured here: PEO1 parental Z-AUC) it was -0.858 and -0.588; in assay [14] (measured here: PEO4 Z-AUC), -1.13 and -0.593.

With `COc1cc(O)c2c(c1)/C=C/C[C@@H](O)[C@@H](O)C(=O)CCC[C@H](C)OC2=O`, the Potency result (in assay [1]; in [2]; in assay [4]; in assay [5]; in the assay on CAOV3; in the assay on HeLa) was “inactive” in each case. In addition, the Potency entry in the assay with SKOV3 was “inactive”.
